# According to the supplement of paper PMC10681739:
# Experiments:
# ETS1 [1] = molecular target: T1, ETS1 (UniProt P14921); assay: ETS1 binding intensity (PBM fluorescence), ETS1 alone (arbitrary fluorescence units); higher = stronger binding; settings: ETS1 concentration 1 nM; RUNX1 concentration 0 nM
# T1 sequence: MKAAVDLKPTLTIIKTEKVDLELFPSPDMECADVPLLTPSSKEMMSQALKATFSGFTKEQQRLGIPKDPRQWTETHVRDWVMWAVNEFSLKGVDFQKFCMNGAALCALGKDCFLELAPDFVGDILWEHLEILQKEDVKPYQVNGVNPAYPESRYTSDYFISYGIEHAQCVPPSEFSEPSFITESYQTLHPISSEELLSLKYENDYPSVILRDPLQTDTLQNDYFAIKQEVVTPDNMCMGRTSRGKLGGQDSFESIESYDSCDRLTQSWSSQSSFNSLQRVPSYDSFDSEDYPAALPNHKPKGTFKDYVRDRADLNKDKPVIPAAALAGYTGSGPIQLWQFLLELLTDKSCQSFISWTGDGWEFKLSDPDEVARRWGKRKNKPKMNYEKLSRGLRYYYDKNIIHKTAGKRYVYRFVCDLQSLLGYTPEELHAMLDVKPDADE
# RUNX1 [2] = molecular target: RUNX1 (UniProt Q01196); assay: RUNX1 binding intensity (PBM fluorescence), RUNX1 alone (arbitrary fluorescence units); higher = stronger binding; settings: RUNX1 concentration 2 nM; ETS1 concentration 0 nM
# RUNX1, sequence (Q01196 whole entry): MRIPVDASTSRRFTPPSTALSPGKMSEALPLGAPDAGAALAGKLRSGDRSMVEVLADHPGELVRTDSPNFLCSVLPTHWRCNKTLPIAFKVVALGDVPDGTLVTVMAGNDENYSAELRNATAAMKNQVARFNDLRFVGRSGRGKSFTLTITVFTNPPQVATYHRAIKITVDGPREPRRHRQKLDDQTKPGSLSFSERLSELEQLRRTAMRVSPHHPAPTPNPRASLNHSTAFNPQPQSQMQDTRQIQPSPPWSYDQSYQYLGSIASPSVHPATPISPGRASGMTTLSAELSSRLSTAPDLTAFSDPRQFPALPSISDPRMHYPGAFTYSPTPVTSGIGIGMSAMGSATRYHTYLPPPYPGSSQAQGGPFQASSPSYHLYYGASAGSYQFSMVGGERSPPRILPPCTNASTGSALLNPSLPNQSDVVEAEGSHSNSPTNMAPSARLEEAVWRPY
# Protocol: (§1)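 Cooperative gcPBM on 36-bp genomic probes with neighbouring ETS1 and RUNX1 sites. Recombinant human RUNX1 (2 nM) was incubated alone or with ETS1 (25 nM) and detected with anti-RUNX1 antibody plus Alexa488 secondary. Values are medians over 4 replicate spots; the RUNX1+ETS1 data were normalised to the RUNX1-only data. The probes sit in constant array flanks that are not printed.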
# ETS1 [3] = molecular target: T1, ETS1; assay: ETS1 binding intensity (PBM fluorescence) in presence of RUNX1, normalised to ETS1-only experiment (arbitrary fluorescence units); higher = stronger binding; settings: ETS1 concentration 1 nM; RUNX1 concentration 25 nM
# RUNX1 [4] = molecular target: RUNX1 (UniProt Q01196); assay: RUNX1 binding intensity (PBM fluorescence) in presence of ETS1, normalised to RUNX1-only experiment (arbitrary fluorescence units); higher = stronger binding; settings: RUNX1 concentration 2 nM; ETS1 concentration 25 nM
# Protocol: as §1
# 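Throughout, for RUNX1 binding intensity (PBM fluorescence) in presence of ETS1, normalised to RUNX1-only experiment: Full-length recombinant human ETS1 or RUNX1 bound to double-stranded 36-bp genomic probes on microarrays, detected by protein-specific primary antibody and Alexa488 secondary, spot fluorescence as median of four replicate spots.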
# 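Throughout, for RUNX1 binding intensity (PBM fluorescence), RUNX1 alone: Full-length recombinant human RUNX1 bound to double-stranded 36-bp genomic probes on a high-density microarray, scored as Alexa488 fluorescence per spot via anti-RUNX1 antibody, median of four replicate spots.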
Sequence,ETS1 binding intensity (ETS1 [1]),RUNX1 binding intensity (RUNX1 [2]),ETS1 binding intensity (ETS1 [3]),RUNX1 binding intensity (RUNX1 [4])
GAGCCCAACCGGCATCCGTCGCGGTTGGACGTGGGC,343,761,490,1070
GCCAGCGGGGCTTCCGGCCCCGCAGGCAGAAGTCGA,1460,646,1290,1260
GGCTGTGCTTCAGGATGTGGTAATGCTTGGGAGGCG,990,780,4180,1360
GTGGGTTTAGGATATGGGTGTGGTTTCTAATTGTCT,428,885,653,1020
CTCCGGCGGAAGTTGTCTCTTCGCCGCCGCCGCAGC,3590,792,5200,1690
ACAGGAAATGACATCAGAATCTCCAAACCACAACCA,1030,1390,5020,2110
CCCTTCGCTTCCGCTCCGCGTTCCCACAATGCAGTG,884,1600,1090,3700
TCCGGAAATAGATAATATCTAGTTAAACCTCAAAAT,1540,786,2850,965
CAGAGGACAGGATGCCAACCCCAAAACCGCAGCGAC,733,4020,6200,9280
CAGGGTGTCGGCTTCCGGCGGTTGCCCACTTTCGGC,1100,763,1090,1790
CTTCTGAGAGGAGGATGTGGTCAGATACCTACAAAT,1030,854,7800,1650
CAGAAAGAGGAAATGATGCGAGTCCACACCGCAGGC,788,703,2610,1170
CTGCACTTCCGGTCAGGCGGTCGGGCTGCGGGGCCC,5690,739,6710,2680
GTCTTCCTTCCTGAGAATCTTAACCACCAGCTTGCC,434,1350,483,2050
TCTTCTTCCTCCCCCACCCCAAAAGCCACAGGTGAC,492,1290,441,1410
GGCCGGGGGCAGGAAGCTGCGGCGCTGGCTCCCCCC,2510,649,3390,884
GAGCAGGAAGCACCCCCAGCACAGGCCTGCGGTGAG,438,741,1350,911
GAAATCCATCACGGATGTGGGCTTTTTGCTCTCATT,1490,760,1620,1010
CCGGTCCGCTCGCCGGAAATGCGGGCTCTCCTGCCG,8400,815,10400,1240

Sequence,ETS1 binding intensity (ETS1 [1]),RUNX1 binding intensity (RUNX1 [2]),ETS1 binding intensity (ETS1 [3]),RUNX1 binding intensity (RUNX1 [4])
GCGGGGACCCGGATGTGTGTGGTGGCGGCGGCCGAA,3040,700,3350,1220
CTGCCGGAAGCTGCCCCTCCACCATTTTGTGGCCCG,1770,818,1850,1280
CGGGGATGGGATTTCCGGTGGTTTTTCTTCACTTTC,4490,851,4760,3240
GCCCCTAAACCGGATGCGGCAGCCACCGCGGACCCC,9010,1290,16600,3550
AGAGACAGCGGGCGGAAACCGCAGAAAAAGTTGAAA,1640,8270,3260,14200
CCCCGCCTCTTCCGCTTCTGTGGTCTGATCTGCCTG,704,1250,1040,3860
GGCGGAAGCTGCCGCTGCCTTGCGCCCCCACACACG,640,818,685,1040
GAGTTCTAGACTACAGGATGTGGTTAGAAGAAAAGA,4670,837,56900,4800
AGCTGTTTGGTCACAGGATGTGGTTATTAGAATAGG,4800,894,27900,4040
AGCTAGACTACAGGAGGAAACCACAGCCTAAACCAG,541,1250,1030,1410
GCGGGCGGAAGTGCCGAGGTTGTACCGCGGCGCTGG,2020,714,2260,1200
CCAGCCCAGGAAACAAGGAACCCCAAAGCCACAGGA,392,828,579,979
CAACAACCGGAAGTGGGGCGGGCCGCAGTACCCGCC,14900,701,15800,3010
CACTTCCCCCAGCCTCTCTTTTTAATACCACAATAG,634,3520,876,3290
AAAGACAGGATGTGGGGGAGTGAGCCACAAGGGCCC,1160,752,1720,2080
TCTAACGCTGAAGGAGGATGTGGTTTCCTATTGGAC,1770,880,11500,2110
ATCACTTGTTTCCGCCAGCAAACCACAGGTCCCCAG,417,1550,811,3750
GACCTGGGTTTCCTGTCTGTACATCGCGGTTCCTAC,936,856,1260,1830
